Screens: PubChem BioAssay, National Center for Advancing Translational Sciences (NCATS)
Sampled rows, rich in hits. Any-hit rate of the full collection: about 12%.
Sfp inh: inhibitors of Bacillus subtilis Sfp phosphopantetheinyl transferase | Biochemical Sfp PPTase activity, qHTS | Q9F4F7 | 3.5% of 310,000 active | Potency, µM, for the others: largest response in the series, negative = inhibition, most hits filed as inhibitors;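 further: the enzyme is Sfp with the accession as filed and its product quenches rhodamine fluorescence; 0% = enzyme reaction without inhibitor and -100% = no enzyme wells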
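After 15 min at room temperature with compound, 15 nM Sfp received 5 uM rhodamine-CoA plus 12.5 uM BHQ-2-ybbR (50 mM Hepes pH 7.6, 10 mM MgCl2). Rate came from the fluorescence difference over 30 min, ex 525/em 598 nm.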
RORgamma inh: inhibitors of mouse ROR gamma transcriptional activity; P51450; Drosophila S2 Gal4-RORgamma UAS-luciferase reporter, 20 h; Potency, µM (top dose mostly 53.6 µM), for the others: top-dose activity change, negative = inhibition, usual class: inhibitors; 5.4% of 310,000 active; further: nearly all actives have a fitted effect of over 60% in size
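Luminescence from a UAS-regulated Photinus luciferase reporter in stably transfected Drosophila Schneider cells is measured; decreased signal marks ROR gamma inhibition. Fusion expression is induced by 700 uM copper sulfate for 20 hr.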
Gal4-VP16 FLuc: Gal4-VP16 reporter inhibition counter-screen; 3.5% of 310,000 active; Potency, µM (doses to about 53.6 µM), without a hit: at the highest dose activity, negative = inhibition, hits mostly inhibitors; AID 2546; Drosophila S2 Gal4-VP16 UAS-luciferase, luminescence, 20 h;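 further: Gal4-VP16 expression switched on by copper sulfate through the metallothionein promoter; nearly all actives have a fitted effect of over 50% in size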
ALDH1A1 inh: blocks purified human ALDH1A1 activity; P00352; Purified ALDH1A1, NADH fluorescence, propionaldehyde substrate; Potency, µM (highest dose often 75.3 µM), inactives show at the top dose activity, negative = inhibition, usual class: inhibitors; 7.3% of 220,000 active; active means well fitted inhibition curve with a large enough effect, not every such curve was filed as active; inconclusive means small, poorly fitted or top-dose-only effect, or another doubt; inactive means no such curve, though single readings can be large or run the other way;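 further: plate controls were no enzyme wells and a reference inhibitor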
Target sequence (P00352 whole entry, looked up): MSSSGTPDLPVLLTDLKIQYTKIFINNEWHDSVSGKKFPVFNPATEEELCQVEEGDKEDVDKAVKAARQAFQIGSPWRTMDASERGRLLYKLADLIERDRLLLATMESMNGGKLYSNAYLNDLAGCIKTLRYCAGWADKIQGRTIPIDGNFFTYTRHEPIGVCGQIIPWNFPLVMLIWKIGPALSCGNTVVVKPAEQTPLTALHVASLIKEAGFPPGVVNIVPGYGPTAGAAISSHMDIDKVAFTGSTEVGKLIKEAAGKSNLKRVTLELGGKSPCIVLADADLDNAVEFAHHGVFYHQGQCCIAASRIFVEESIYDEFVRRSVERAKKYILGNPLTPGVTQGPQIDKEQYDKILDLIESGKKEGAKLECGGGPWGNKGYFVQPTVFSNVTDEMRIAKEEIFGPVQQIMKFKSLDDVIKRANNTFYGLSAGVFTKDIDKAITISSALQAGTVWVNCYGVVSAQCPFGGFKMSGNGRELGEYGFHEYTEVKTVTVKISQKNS
PLK1 PBD block: blocks phosphopeptide binding to human PLK1 polo-box domain. Plk1 PBD binding of FITC phosphopeptide, fluorescence polarization. P53350. Potency, µM, for the others: max response, negative = inhibition, usual class: inhibitors. AID 720504. 2.8% of 360,000 active; further: series mostly up to about 57 µM; nearly all actives have a fitted effect of over 65% in size
* hit, by the source's call. Unless noted, the call rests on the fitted dose curve; in most records, active means well fitted curve in the direction sought with a large enough effect; inconclusive means small, poorly fitted or top-dose-only effect, or another doubt; inactive means no such curve, though single readings can be large; an effect the other way counts as inactive or inconclusive. Unless noted, on the % scale 0 is the no-effect control and ±100 the full control effect; potency means the concentration at half of the fitted maximal effect.

How did O=C(C[C@H]1CC[C@H]2[C@@H](COC[C@H](O)CN2Cc2ccccc2)O1)NCCCN1CCOCC1 do in these assays?
PLK1 PBD block: 5%

Results for Cc1ccc(C)c(-n2ccnc2SCC(=O)Nc2cccc(S(=O)(=O)NC3=NCCC3)c2)c1 ?
PLK1 PBD block: 1%

What do the screens show for `Cc1ccc(C(=O)NC(=O)CSc2nncn2C)cc1`?
Sfp inh: 16%; RORgamma inh: 1%; Gal4-VP16 FLuc: 19%; PLK1 PBD block: -6%

How did Cc1ccc(CC2CC(=O)N(c3nc4ccccc4n3C)C2=O)cc1 (centres undefined) do in these assays?
Sfp inh: 3%; RORgamma inh: 13µM*; Gal4-VP16 FLuc: inconclusive; ALDH1A1 inh: 6%; PLK1 PBD block: -4%

How did CCOc1ccc(C2C(C(=O)Nc3ccccc3)=C(C)N=c3s/c(=C/c4cccc(OCC(=O)O)c4)c(=O)n32)cc1 (centres undefined) do in these assays?
Sfp inh: 79µM*; RORgamma inh: 15%; Gal4-VP16 FLuc: 1%; ALDH1A1 inh: 1%; PLK1 PBD block: inconclusive

Results for CCCCC(CCc1ccccn1)C(=O)c1ccccc1 (centres undefined) ?
PLK1 PBD block: -12%

What do the screens show for `COCCN(C(=S)Nc1c(C)cc(C)cc1C)C(C)c1cccs1` (centres undefined)?
Sfp inh: 50µM*; RORgamma inh: 10µM*; Gal4-VP16 FLuc: 2%; ALDH1A1 inh: -2%; PLK1 PBD block: inconclusive

Results for COc1cc(NC(=O)COc2ccccc2[N+](=O)[O-])ccc1NC(=O)c1cccs1 ?
Sfp inh: 16µM*; RORgamma inh: 16%; Gal4-VP16 FLuc: -4%; ALDH1A1 inh: 16%; PLK1 PBD block: 0%

Results for Cc1ccc(S(=O)(=O)NCC2CCC(C(=O)NCc3ccccn3)CC2)cc1 (centres undefined) ?
Sfp inh: 11%; RORgamma inh: 9%; Gal4-VP16 FLuc: -10%; ALDH1A1 inh: 7.9µM*; PLK1 PBD block: -2%

What do the screens show for `O=C(Nc1ccc(Cl)cc1)N1CCC(CO)(Cc2ccccc2)CC1`?
Sfp inh: 8%; RORgamma inh: 29%; Gal4-VP16 FLuc: 0%; ALDH1A1 inh: 13µM*; PLK1 PBD block: 2%

How did O=C(Nc1ccccc1)Nc1ccc(C(=O)N2CCCC2)cc1 do in these assays?
Sfp inh: 12%; RORgamma inh: inconclusive; Gal4-VP16 FLuc: inconclusive; ALDH1A1 inh: 7%; PLK1 PBD block: -13%

How did CCc1ccc(NC(=S)NC(=O)CC(C)C)cc1 do in these assays?
Sfp inh: 5%; RORgamma inh: 1.1µM*; Gal4-VP16 FLuc: 1µM*; ALDH1A1 inh: 13%; PLK1 PBD block: -4%

How did CCc1ccc(Nc2n[n+](-c3ccccc3)c(-c3ccc(N(CC)CC)cc3)s2)cc1 do in these assays?
Sfp inh: 50µM*; RORgamma inh: inconclusive; Gal4-VP16 FLuc: 13µM*; PLK1 PBD block: 49%

What do the screens show for `CC(C)Oc1ccc(OCCNC2CCCC2)cc1`?
Sfp inh: 50µM*; RORgamma inh: -4%; Gal4-VP16 FLuc: -22%; ALDH1A1 inh: inconclusive; PLK1 PBD block: -6%

How did CCN(CC)c1ccc(/C=N/O)cc1 do in these assays?
Sfp inh: 18%; RORgamma inh: 27%; Gal4-VP16 FLuc: 4%; ALDH1A1 inh: inconclusive; PLK1 PBD block: -9%

Results for CC(C)=CCc1c(O)cc2oc3c(CC=C(C)C)c(O)c(O)c(CC=C(C)C)c3c(=O)c2c1O ?
Sfp inh: -5%; RORgamma inh: inconclusive; Gal4-VP16 FLuc: inconclusive; PLK1 PBD block: -21%

What do the screens show for `O=C(NC1=NCCS1)c1cc(-c2cccs2)nc2ccccc12`?
Sfp inh: 2%; RORgamma inh: 25µM*; Gal4-VP16 FLuc: inconclusive; PLK1 PBD block: -9%

What do the screens show for `OC(c1cccc(Cl)c1)c1ncc(-c2ccccc2Cl)[nH]1` (centres undefined)?
PLK1 PBD block: -1%

What do the screens show for `CCOC(=O)C(NC(=O)c1cccc(Cl)c1)(OCc1ccc(F)cc1)C(F)(F)F` (centres undefined)?
Sfp inh: 32%; RORgamma inh: inconclusive; Gal4-VP16 FLuc: 20µM*; ALDH1A1 inh: -9%; PLK1 PBD block: -8%
